Measurements taken from PubChem BioAssay (EPA / NIEHS).
The source made the active and inactive calls. How the source made its calls: active means hit-call score of the fitted dose curve at least 0.9, where 1 is the maximum; inactive means score below 0.9.

Each compound was assayed on JUN Transcription Factor, JUN (gene 3725) (assay: LTEA_HepaRG_JUN: Life Technologies and Expression Analysis (LTEA) Assay for JUN Transcription Factor using HepaRG (AID 2283513)). Settings: mRNA level, 48 h; actives raise or lower the signal.
Protocol: LTEA_HepaRG is a cell based, multiplexed-readout assay that uses HepaRG, a human liver cell line, with measurements taken at 48 hours after chemical dosing on a 96-well plate.LTEA_HepaRG_JUN is one of 102 assay component(s) measured in the LTEA HepaRG cell culture assay. It is a marker of Cell proliferation, survival, death.Data from the assay component LTEA_HepaRG_JUN was analyzed into 1 endpoint. This assay endpoint, LTEA_HepaRG_JUN, was analyzed with bidirectional fitting relative to DMSO as the negative control and baseline of activity. Using a type of inducible reporter, measures of mRNA induction for gain or loss-of-signal activity can be used to understand regulation of transcription factor activity. To generalize the intended target to other relatable targets, this assay endpoint is annotated to the dna binding intended target family, where the subfamily is basic leucine zipper.
A total of 1060 chemcials from the ToxCast library were tested in eight-point concentration-response experiments. Cell culture and cytotoxicity assays were conducted at Thermo Fisher Scientific's Custom Services facility (Madison, WI). A single lot of human HepaRG cells (Thermo Fisher Scientific, Frederick, MD) was used for the cell culture experiments. 96-well format collagen type I coated plates of human HepaRG cells were prepared using established methods. Briefly, cryopreserved HepaRG cells were thawed, plated at a density of approximately 100,000 cells/well in HepaRG Thaw, Plate, and General Purpose media (HPRG770, Thermo Fisher Scientific), and incubated for 48 hours. 0.5% DMSO was selected as vehicle control to balance the requisite need of DMSO in HepaRG cultures to maintain differentiation (for example, baseline metabolism, proportions of hepatocytes vs. cholangiocytes), while enabling further hepatic receptor pathway activation (for example, PXR and CAR) in response to chemical exposure. 48 hours after plating, the culture medium was replaced with HepaRG Serum-Free Incudtion Media. Cells were exposed to each test chemical in duplicate and maintained in CO2 incubators for another 48 hours. Chemical plates were thawed to room temperature and 200x concentrations of treatment groups were prepared. 8-point conentration-reponse curves were made with the highest exposure at 100 uM, followed by half-log dilutions, all in 0.5% DMSO. Each test plate contained variouse controls, induction positive controls (1mM phenobarbital), cytotoxicity positive controls ([…] aflatoxin B1), vehicle controls (0.5% DMSO), and total lysis controls (0.5% DMSO). Cell morphology images were taken using an Essen IncuCyte FLR automated microscope, with six 96-well plates imaged in about 24 minutes. Images were captured and exported and JPEG files. Spent culture media was transfered to black-well plates for the LDH assay, and remaining media was sorted at -80 C for later use. Cells were treated with RLT buffer and frozen until shipped for gene expression analysis. Total RNA was isolated from the cell suspension in 75 uL of Buffer RLT (Qiagen, Germantown, MD 20874) by Quintiles/Expression Analysis (Durham, NC) using a custom isolation procedure. Total RNA from each plate well was transferred to a preamplification plate. Fluidigm's 96.96 Dynamic ArrayTM (Fluidigm, Amsterdam, the Netherlands) technology was used for gene expression analyses by quantitative reverse transcription polymerase chain reaction (qRT-PCR, performed by Quintiles/Expression Analysis, Durham, NC)89. Standard TaqManTM Assays (Applied Biosystems/ThermoFisher Scientific, Foster City, CA) were used to assess the expression of 93 genes selected based on their selectivity and sensitivity to important hepatic receptors known to be modulated by environmental chemicals; importance in human hepatocyte functionality; and hepatotoxicity. […]

SMILES	outcome	AC50
CCNP(=S)(OC)O/C(C)=C/C(=O)OC(C)C (stereo not given)	inactive	–
CS(=O)(=O)c1cc(C(F)(F)F)ccc1C(=O)c1cnoc1C1CC1	inactive	–
CC(C)C1(C)N=C(c2ncccc2C(=O)O)NC1=O (stereo not given)	inactive	–
CSC(=O)c1c(C(F)F)nc(C(F)(F)F)c(C(=O)SC)c1CC(C)C	inactive	–
O=P(O)(O)CCCl	inactive	–
CC(C)Nc1nc(Cl)nc(NC(C)C)n1	inactive	–
CC(C)Oc1cccc(NC(=O)c2ccccc2C(F)(F)F)c1	inactive	–
Cc1nc(N(C)C)nc(OC(=O)N(C)C)c1C	inactive	–
CCOP(=O)(OCC)Oc1nc(Cl)c(Cl)cc1Cl	inactive	–
CCN(CC)C(=O)C(C)Oc1cccc2ccccc12 (stereo not given)	inactive	–
Clc1nc(Cl)nc(Nc2ccccc2Cl)n1	inactive	–
N#CN=C1SCCN1Cc1ccc(Cl)nc1	inactive	–
COCC(=O)N(c1c(C)cccc1C)C(C)C(=O)OC (stereo not given)	inactive	–
N#Cc1c(Cl)cccc1Cl	inactive	–
CCSC(=O)N1CCCCCC1	inactive	–
Cc1ccc(N=CN(C)C=Nc2ccc(C)cc2C)c(C)c1	inactive	–
CS(=O)(=O)c1ccc(C(=O)C2C(=O)CCCC2=O)c([N+](=O)[O-])c1	inactive	–
CCCCOCN(C(=O)CCl)c1c(CC)cccc1CC	inactive	–
CNC(=O)N(C)c1nnc(C(C)(C)C)s1	inactive	–
CC(C)N1C(=O)N(c2ccccc2)CSC1=NC(C)(C)C	inactive	–

SMILES	outcome	AC50
CC1(C)C(C(=O)OC(C#N)c2cccc(Oc3ccccc3)c2)C1(C)C (stereo not given)	inactive	–
CCOc1nc(F)cc2nc(S(=O)(=O)Nc3c(Cl)cccc3Cl)nn12	inactive	–
CC(C)=CC1C(C(=O)OCc2coc(Cc3ccccc3)c2)C1(C)C (stereo not given)	inactive	–
COc1cc(OC)nc(NC(=O)NS(=O)(=O)c2ncccc2OCC(F)(F)F)n1	inactive	–
CCCC(=NOCC)C1=C(O)CC(CC(C)SCC)CC1=O (stereo not given)	inactive	–
COC(=O)c1c(C(F)F)nc(C(F)(F)F)c(C2=NCCS2)c1CC(C)C	inactive	–
CCCCC(C#N)(Cn1cncn1)c1ccc(Cl)cc1 (stereo not given)	inactive	–
CCC(C)n1c(=O)[nH]c(C)c(Br)c1=O (stereo not given)	inactive	–
COCc1cnc(C2=NC(C)(C(C)C)C(=O)N2)c(C(=O)O)c1 (stereo not given)	inactive	–
CCNC(=O)NC(=O)C(C#N)=NOC	inactive	–
COc1cc(Cl)c(OC)cc1Cl	inactive	–
CC1(C)C(C=C(Cl)Cl)C1C(=O)OC(C#N)c1cccc(Oc2ccccc2)c1 (stereo not given)	inactive	–
Cc1cnc(C2=NC(C)(C(C)C)C(=O)N2)c(C(=O)O)c1 (stereo not given)	inactive	–
CNC(=O)Oc1cccc2ccccc12	inactive	–
COC(=O)N(C(=O)N1CO[C@@]2(C(=O)OC)Cc3cc(Cl)ccc3C2=N1)c1ccc(OC(F)(F)F)cc1	inactive	–
CN/C(=N\[N+](=O)[O-])NCc1cnc(Cl)s1	inactive	–
CC(C)N1C(=O)c2ccccc2NS1(=O)=O	inactive	–
N#Cc1c[nH]cc1-c1cccc2c1OC(F)(F)O2	inactive	–
Clc1cccc(C(Cl)(Cl)Cl)n1	inactive	–
CCOc1nc(C(Cl)(Cl)Cl)ns1	–	1.89 µM (active)
